KKLEB tox: cytotoxicity in KKLEB CF airway cells, primary screen, cytotoxicity control for CF NF-kB inhibitor project, cell-based, uHTS, fluorescence assay plates | activity change (cytotoxicity), % at 5 µM | actives 0.36% (n = 360,000) | KKLEB CF airway cells viability, ATPlite luminescence, overnight; hits give low values; cells stimulated with P. aeruginosa culture filtrate | AID 602141, 2011;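 active = corrected activity change at or below -50% at 5 µM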
HIF-2a inh: HIF-2a reporter inhibitors, primary screen, luminescence, 786-0 RCC cells | 786-0 RCC cells HIF-2a reporter, luciferase luminescence, overnight | inhibition, % at 18.8 µM | actives 0.72% (n = 360,000);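 active = inhibition of the luminescence signal of 40% or more relative to plate controls, in a single-dose primary screen at 18.75 µM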
C8 TRAIL sens: viability loss with TRAIL in NB7+C8 cells, primary screen, TRAIL sensitizer project, cell-based, ATPlite luminescence. inhibition (viability loss, TRAIL sensitization), % at 10 µM. actives 1% (n = 360,000). AID 624354, 2012;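 active = compounds causing at least 50% loss of cell viability in the single-dose screen, relative to plate controls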
Peg3 promoter: Peg3 promoter-driven luciferase inhibitors, primary screen, cell-based, HeLa, luciferase luminescence; inhibition, % at 20 µM; AID 588405, 2011; actives 1.7% (n = 360,000); HeLa PEG-Prom luciferase reporter, overnight;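 active = inhibition of at least 50% at 20 µM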
PPC-1+TRAIL kill: compounds killing PPC-1 cancer cells with TRAIL present, primary screen, TRAIL potentiator project, ATPLite luminescence, uHTS; PPC-1 cells + TRAIL, ATPLite viability luminescence; cell killing (% activity), % at 4 µM or 5 µM; actives 0.41% (n = 220,000); AID 1443, 2008;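 active = cell killing above 50% in the first pass at 4 µM, then a duplicate retest at 5 µM averaging 50% or more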;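 note: plate controls were cells with TRAIL plus DMSO for no effect and medium-only wells lacking cells for full effect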
CF NFkB inh: inhibitors of PAF-induced NF-kB signaling, primary screen, cell-based, GFP fluorescence, uHTS; KKLEB NF-kB-GFP reporter, GFP fluorescence overnight; actives 0.86% (n = 360,000); inhibition, % at 5 µM; AID 588850, 2011;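 active = at least 50% inhibition at 5 µM, scaled per plate between neutral and stimulator controls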;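 note: PAF is a Pseudomonas aeruginosa culture filtrate used as stimulus; plate controls were PAF-stimulated DMSO wells for no effect and unstimulated DMSO wells for full effect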
HIF-2a conf: HIF-2a reporter inhibitor retest, confirmation, luminescence, 786-0 RCC cells | HIF-2a luciferase reporter luminescence, overnight | AID 651580, 2012 | actives 56% (n = 1,800) | inhibition, % at 18.8 µM | shares compounds with HIF-2a inh;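 active = mean inhibition across four replicates of at least 40 percent at the single tested concentration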
HIF-1a counter: HIF-1a luciferase reporter signal reduction – MiaPaCa-2 cells, single concentration, counter-screen for HIF-2a inhibitor project, confirmation; AID 651589, 2012; actives 72% (n = 1,800); shares compounds with HIF-2a inh; MiaPaCa-2 HIF-1a luciferase reporter, desferoxamine, overnight; inhibition, % at 18.8 µM;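 active = mean inhibition of the reporter signal across four replicates at the single tested dose of 50% or more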
* hit, by the source's call; . = not tested or not shown. Rows were chosen to be rich in hits. Some 3.1% of all compounds tested hit in one or more screens of this group.

SMILES | KKLEB tox | HIF-2a inh | C8 TRAIL sens | Peg3 promoter | PPC-1+TRAIL kill | CF NFkB inh | HIF-2a conf | HIF-1a counter
O=C1NCCCCC1(Cl)Cl | 7.3 | 4.2 | 1.6 | 4.5 | . | -0.5 | . | .
Cc1ccc2n1Cc1cnnn1-c1ccccc1-2 | 1.9 | -4.0 | -0.4 | 6.0 | . | -15.5 | . | .
COc1cc2c(cc1OC)CN(c1ccc([N+](=O)[O-])c(C(F)(F)F)c1)CC2 | -9.3 | 46.5* | 12.1 | 26.6 | 8.2 | -11.7 | -11.7 | 35.9
COc1cc([N+](=O)[O-])c2ncccc2c1[N+](=O)[O-] | -1.8 | 43.3* | 8.3 | 47.6 | . | 27.6 | 1.0 | 78.3*
O=c1[nH]c2ccccc2n1C1CCN(C(CCc2ccccc2)c2nnnn2Cc2ccccc2)CC1 (stereo not given) | -82.1* | 66.6* | 91.3* | 97.4* | . | 83.5* | -20.3 | 105.3*
CCOC(=O)[C@]12Cc3ccc(C)cc3[C@H]1N(C1CCCCC1)C(=O)c1cc(OC)ccc12 | . | 95.2* | 95.0* | . | . | . | 99.4* | 106.1*
CCCCCN1C(=O)c2cc(OC)ccc2[C@@]2(C(=O)OCC)Cc3cc(OC)ccc3[C@@H]12 | . | 80.9* | 48.0 | . | . | . | 92.3* | 105.9*
COC(C)(C)CCCC(C)C/C=C/C(C)=C/C(=O)OC(C)C (stereo not given) | -2.8 | 4.2 | 1.6 | -2.5 | . | 10.5 | . | .
CCC(C)(O)C(=O)OC1C(=O)OC2CC3C(C)=CC(O)C(O)C3(C)C3C4(O)OCC23C1C(C)C4O (stereo not given) | 5.0 | 45.6* | 33.6 | 95.1* | . | 35.0 | 44.7* | 101.8*
COc1ccc(/C=C/C(=O)c2c(O)n(CCC3=CCCCC3)c(=O)[nH]c2=O)cc1 | 2.2 | 52.7* | 11.3 | 7.3 | 19.9 | -17.6 | 32.5 | 64.7*
CCOC(=O)[C@]12Cc3ccc(C)cc3[C@H]1N(C1CCCCC1)C(=O)c1ccccc12 | . | 81.0* | 86.4* | . | . | . | 95.5* | 98.3*
CSCCC(c1nnnn1Cc1ccccc1)N1CCC2(CC1)C(=O)NCN2c1ccccc1 (stereo not given) | 10.1 | 8.9 | -9.9 | 21.6 | . | -33.0 | . | .
O=C(NCc1cccnc1)Nc1ccc([N+](=O)[O-])cc1 | 8.9 | -14.5 | 20.7 | 12.3 | . | -30.0 | . | .
CCOC(=O)[C@]12Cc3c(cc(OC)c(OC)c3OC)[C@H]1N(C1CCCCC1)C(=O)c1ccccc12 | . | 76.4* | 90.3* | . | . | . | 90.0* | 105.4*
O=S1(=O)NCC2(CC2)CN1Cc1ccccc1 | . | 0.3 | -10.7 | . | . | . | . | .
Cc1cccc(OP(=O)(NCc2ccccc2)Oc2cccc(C)c2)c1 | -9.6 | 67.6* | -0.9 | 34.2 | 1.3 | 6.1 | 0.0 | 79.5*
C[C@H](N)CN1CCc2ccc(Br)cc21 | -10.6 | 7.3 | 16.1 | 2.5 | . | 1.6 | . | .
O=[N+]([O-])c1nccn1CC(O)CN1CC1 (stereo not given) | 14.0 | 5.1 | 8.6 | 1.2 | . | -6.3 | . | .
COP(=S)(OC)SCn1nnc2ccccc2c1=O | 4.3 | -5.7 | -6.2 | -37.1 | . | -6.1 | . | .
CSCCC(c1nnnn1-c1c(C)cccc1C)N1CCC(n2c(=O)[nH]c3ccccc32)CC1 (stereo not given) | -26.5 | -4.9 | 30.8 | 18.0 | . | 37.4 | . | .
CSCCC(c1nnnn1C1CCCCC1)N1CCC2(CC1)C(=O)NCN2c1ccccc1 (stereo not given) | -18.7 | -5.5 | -7.0 | 16.6 | . | -21.3 | . | .
O=C(c1ccccc1)C(CN1CCCC1)c1ccccc1 (stereo not given) | -50.0 | 89.0* | 19.5 | 104.5* | 57.4* | 68.5* | 30.9 | 78.8*
O=C(O)c1ccc(-[n+]2c(-c3ccccc3)cc(-c3ccccc3)cc2-c2ccccc2)cc1 | -4.8 | -7.2 | 3.9 | -21.3 | . | 22.0 | . | .
CCOC(=O)[C@]12Cc3cc(C)ccc3[C@H]1N(C1CCCCC1)C(=O)c1ccccc12 | . | 87.6* | 92.1* | . | . | . | 96.7* | 105.8*
COC(=O)C1=C(c2ccc(OC)c(OC)c2)C[C@@H]2CC[C@H]1N2C(=O)N1CCCCC1 | -1.8 | 12.2 | -18.0 | 8.3 | . | -7.3 | . | .
SMILES | KKLEB tox | HIF-2a inh | C8 TRAIL sens | Peg3 promoter | PPC-1+TRAIL kill | CF NFkB inh | HIF-2a conf | HIF-1a counter
O=C(Nc1ccc(OC(=O)N2CCCCC2)cc1)N1CCOCC1 | 7.3 | 72.0* | 13.7 | 16.1 | 9.1 | 14.7 | 76.2* | 51.5*
Cn1cccc1/C=C1\C(=O)NC(=O)N(Cc2ccco2)C1=O | -10.1 | 13.8 | 3.0 | 21.8 | 7.5 | 18.6 | . | .
Oc1ccccc1-[n+]1c(-c2ccccc2)cc(-c2ccccc2)cc1-c1ccccc1 | 14.7 | -6.3 | 30.8 | 13.2 | . | -15.3 | . | .
Cc1ccc(C(O)(C(=O)OC(C)C)C(O)c2ccc(F)cc2)cc1 (stereo not given) | . | 2.1 | 11.5 | . | . | . | . | .
CC1CCCCC12C(=O)NC(=O)NC2=O (stereo not given) | -1.8 | 6.2 | 1.9 | 7.6 | . | 7.7 | . | .
C[C@H]1CC[C@@H]2[C@@H](C)[C@H]3[C@H](C[C@H]4[C@@H]5CC=C6C[C@@H](O[C@@H]7O[C@H](CO)[C@H](O)[C@H](O[C@@H]8O[C@H](CO)[C@@H](O)[C@H](O)[C@H]8O)[C@H]7O[C@@H]7O[C@@H](C)[C@H](O)[C@@H](O)[C@H]7O)CC[C@]6(C)[C@H]5CC[C@]34C)N2C1 | 8.4 | 87.0* | 10.6 | 31.7 | 2.0 | -2.5 | 30.7 | 67.5*
Cc1ccccc1N1CCN(C2CCCN(C(=O)COc3ccccc3)C2)CC1 (stereo not given) | 6.4 | -6.4 | 13.4 | 18.2 | . | -24.7 | . | .
CC(=O)O[C@H]1C[C@@H]2OC3C=C(C)CCC3(C)[C@@]1(C)[C@@]21CO1 (stereo not given in full) | -19.1 | 48.0* | 25.7 | 96.1* | . | 89.5* | 64.5* | 102.3*

Compound activity as filed in PubChem BioAssay.
